Data as given in the supplement of paper PMC6411743.
± gives the standard deviation of the averaged measurements. About 6,200 targets were measured; listed, in parts, are those with the largest changes and a random draw of the rest.

Compound: Nc1ncnc2c1ncn2[C@@H]1O[C@H](COP(=O)(O)OP(=O)(O)NP(=O)(O)O)[C@@H](O)[C@H]1O [adenylyl imidodiphosphate]
Assay: NP40-soluble protein abundance relative to vehicle (solubility fold change) (ratio); higher = more soluble protein in presence of AMP-PNP
Summary of the method: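 Jurkat crude lysate (Dounce-homogenised) was treated with eight concentrations from 0.1 to 10 mM for 10 min at room temperature, then 3 min at 37 °C. It was solubilised with 0.8% NP40 and benzonase (60 min, 4 °C) and ultracentrifuged, and the supernatant was TMT-labelled for LC-MS/MS. Intensities were vsn-normalised, and the value is the fold change against the NP40-processed vehicle per replicate, from three independent experiments.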

UniProt P14649, sequence (P14649 whole entry): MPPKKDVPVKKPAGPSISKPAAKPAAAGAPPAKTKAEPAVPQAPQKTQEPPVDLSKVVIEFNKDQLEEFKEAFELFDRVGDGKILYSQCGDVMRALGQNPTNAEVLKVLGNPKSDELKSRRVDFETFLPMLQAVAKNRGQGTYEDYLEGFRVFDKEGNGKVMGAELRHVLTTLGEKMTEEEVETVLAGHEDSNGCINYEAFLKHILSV
UniProt O95602, sequence (O95602 whole entry): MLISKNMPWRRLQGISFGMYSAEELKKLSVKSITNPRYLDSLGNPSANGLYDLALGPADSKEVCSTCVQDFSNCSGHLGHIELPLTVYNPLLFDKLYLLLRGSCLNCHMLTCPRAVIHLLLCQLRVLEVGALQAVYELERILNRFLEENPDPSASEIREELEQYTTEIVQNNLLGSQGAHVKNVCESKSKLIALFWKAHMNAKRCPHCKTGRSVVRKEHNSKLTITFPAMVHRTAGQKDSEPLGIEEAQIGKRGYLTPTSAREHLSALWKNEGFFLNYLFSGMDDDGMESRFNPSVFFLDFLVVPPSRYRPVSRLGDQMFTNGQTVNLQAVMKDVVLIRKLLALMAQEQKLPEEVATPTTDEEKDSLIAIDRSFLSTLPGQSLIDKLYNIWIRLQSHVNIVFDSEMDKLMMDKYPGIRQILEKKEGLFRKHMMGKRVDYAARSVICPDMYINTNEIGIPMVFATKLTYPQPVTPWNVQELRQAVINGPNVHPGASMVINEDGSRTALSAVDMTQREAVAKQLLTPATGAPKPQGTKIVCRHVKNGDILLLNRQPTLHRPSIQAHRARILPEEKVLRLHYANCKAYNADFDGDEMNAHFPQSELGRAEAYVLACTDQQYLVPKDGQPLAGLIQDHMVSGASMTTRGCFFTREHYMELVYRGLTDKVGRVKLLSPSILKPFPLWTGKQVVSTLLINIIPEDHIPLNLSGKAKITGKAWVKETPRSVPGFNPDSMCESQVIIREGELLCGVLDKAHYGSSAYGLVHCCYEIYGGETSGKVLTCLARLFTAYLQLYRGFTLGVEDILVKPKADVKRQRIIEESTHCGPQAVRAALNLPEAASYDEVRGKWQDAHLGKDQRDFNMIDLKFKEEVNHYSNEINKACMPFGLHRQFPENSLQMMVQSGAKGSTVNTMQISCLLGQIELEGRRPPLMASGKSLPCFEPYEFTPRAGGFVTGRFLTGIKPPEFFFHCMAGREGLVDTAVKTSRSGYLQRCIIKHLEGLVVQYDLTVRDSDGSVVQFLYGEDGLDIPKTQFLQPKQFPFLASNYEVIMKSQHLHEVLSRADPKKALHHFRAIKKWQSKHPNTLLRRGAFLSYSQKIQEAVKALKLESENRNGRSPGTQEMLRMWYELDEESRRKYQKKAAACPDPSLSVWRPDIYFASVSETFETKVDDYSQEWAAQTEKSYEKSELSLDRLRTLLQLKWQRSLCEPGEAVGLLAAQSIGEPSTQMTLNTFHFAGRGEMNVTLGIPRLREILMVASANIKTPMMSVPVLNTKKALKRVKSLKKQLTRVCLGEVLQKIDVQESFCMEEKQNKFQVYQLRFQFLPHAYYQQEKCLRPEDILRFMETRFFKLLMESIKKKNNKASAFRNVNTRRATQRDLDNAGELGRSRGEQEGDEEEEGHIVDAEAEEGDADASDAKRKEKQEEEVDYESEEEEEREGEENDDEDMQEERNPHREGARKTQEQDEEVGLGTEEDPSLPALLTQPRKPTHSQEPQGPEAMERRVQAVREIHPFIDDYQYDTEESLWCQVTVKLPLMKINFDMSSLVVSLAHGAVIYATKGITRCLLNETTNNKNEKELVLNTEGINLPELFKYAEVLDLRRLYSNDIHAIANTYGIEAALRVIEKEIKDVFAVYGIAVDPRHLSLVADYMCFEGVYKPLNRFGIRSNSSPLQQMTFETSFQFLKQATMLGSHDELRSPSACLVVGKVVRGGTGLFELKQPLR
UniProt Q00534, sequence (Q00534 whole entry): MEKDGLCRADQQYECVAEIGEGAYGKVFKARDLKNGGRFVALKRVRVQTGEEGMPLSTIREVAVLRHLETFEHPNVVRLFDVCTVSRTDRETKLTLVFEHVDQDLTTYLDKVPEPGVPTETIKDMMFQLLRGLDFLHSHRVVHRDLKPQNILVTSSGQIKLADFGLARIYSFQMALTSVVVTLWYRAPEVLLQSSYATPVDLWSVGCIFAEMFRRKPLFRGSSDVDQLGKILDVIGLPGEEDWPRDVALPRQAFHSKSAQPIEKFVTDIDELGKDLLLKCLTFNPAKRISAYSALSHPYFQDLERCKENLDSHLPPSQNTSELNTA
UniProt P52948, sequence (P52948 whole entry): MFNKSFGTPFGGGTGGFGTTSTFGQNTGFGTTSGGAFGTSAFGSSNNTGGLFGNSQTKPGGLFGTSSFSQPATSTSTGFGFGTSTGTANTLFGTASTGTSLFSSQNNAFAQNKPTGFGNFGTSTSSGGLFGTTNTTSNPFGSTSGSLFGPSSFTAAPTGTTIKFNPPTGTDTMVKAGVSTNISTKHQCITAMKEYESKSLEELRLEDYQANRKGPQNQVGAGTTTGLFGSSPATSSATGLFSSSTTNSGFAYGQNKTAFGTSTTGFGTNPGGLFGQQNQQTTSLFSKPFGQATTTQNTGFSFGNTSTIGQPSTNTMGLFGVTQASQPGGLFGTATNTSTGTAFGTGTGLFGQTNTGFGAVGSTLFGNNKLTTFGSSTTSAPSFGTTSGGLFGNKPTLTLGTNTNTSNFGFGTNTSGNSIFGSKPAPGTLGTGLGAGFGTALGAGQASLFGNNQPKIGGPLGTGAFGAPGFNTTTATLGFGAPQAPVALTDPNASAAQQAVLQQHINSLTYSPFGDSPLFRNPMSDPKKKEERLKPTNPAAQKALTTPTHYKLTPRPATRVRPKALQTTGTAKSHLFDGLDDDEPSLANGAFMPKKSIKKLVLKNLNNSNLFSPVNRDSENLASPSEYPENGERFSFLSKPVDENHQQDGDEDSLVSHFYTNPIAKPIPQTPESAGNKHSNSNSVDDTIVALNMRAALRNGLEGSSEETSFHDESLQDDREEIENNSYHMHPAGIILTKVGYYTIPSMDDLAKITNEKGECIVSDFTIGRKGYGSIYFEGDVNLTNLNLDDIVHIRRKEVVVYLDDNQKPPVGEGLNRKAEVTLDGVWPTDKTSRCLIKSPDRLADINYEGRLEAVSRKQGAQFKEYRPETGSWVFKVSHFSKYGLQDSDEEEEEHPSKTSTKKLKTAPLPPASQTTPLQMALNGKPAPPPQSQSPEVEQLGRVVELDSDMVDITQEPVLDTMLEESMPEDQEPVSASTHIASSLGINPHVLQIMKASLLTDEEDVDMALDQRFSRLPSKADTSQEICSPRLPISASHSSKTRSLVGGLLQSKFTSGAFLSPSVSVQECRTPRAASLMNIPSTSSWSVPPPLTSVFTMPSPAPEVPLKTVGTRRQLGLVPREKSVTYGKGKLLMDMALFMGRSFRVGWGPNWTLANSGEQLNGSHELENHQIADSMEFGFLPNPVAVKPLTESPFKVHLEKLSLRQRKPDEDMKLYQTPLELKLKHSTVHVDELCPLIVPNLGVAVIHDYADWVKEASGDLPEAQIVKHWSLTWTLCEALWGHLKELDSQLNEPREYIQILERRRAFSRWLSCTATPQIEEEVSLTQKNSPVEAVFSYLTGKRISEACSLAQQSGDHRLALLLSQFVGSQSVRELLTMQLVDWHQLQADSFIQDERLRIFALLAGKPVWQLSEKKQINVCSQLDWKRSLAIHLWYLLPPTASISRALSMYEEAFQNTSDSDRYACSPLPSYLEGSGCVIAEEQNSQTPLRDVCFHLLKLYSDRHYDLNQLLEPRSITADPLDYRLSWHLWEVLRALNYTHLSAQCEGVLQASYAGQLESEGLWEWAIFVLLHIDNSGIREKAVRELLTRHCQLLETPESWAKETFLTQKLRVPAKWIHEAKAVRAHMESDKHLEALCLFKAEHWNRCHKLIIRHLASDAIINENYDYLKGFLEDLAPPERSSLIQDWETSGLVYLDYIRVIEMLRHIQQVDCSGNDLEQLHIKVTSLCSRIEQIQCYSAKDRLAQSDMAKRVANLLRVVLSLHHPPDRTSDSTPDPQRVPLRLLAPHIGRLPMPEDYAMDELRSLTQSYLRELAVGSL
UniProt Q05048, sequence (Q05048 whole entry): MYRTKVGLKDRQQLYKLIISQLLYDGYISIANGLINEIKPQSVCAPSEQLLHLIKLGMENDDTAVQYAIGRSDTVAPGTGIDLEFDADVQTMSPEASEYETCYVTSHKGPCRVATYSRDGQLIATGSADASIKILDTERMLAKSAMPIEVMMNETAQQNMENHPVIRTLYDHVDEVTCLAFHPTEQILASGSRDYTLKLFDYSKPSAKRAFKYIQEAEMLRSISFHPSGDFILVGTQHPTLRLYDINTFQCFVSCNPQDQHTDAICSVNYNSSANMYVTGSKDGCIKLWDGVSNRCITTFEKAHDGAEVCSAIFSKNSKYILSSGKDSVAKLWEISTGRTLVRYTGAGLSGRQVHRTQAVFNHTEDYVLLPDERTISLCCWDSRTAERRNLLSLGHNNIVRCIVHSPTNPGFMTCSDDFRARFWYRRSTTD
UniProt P51571, sequence (P51571 whole entry): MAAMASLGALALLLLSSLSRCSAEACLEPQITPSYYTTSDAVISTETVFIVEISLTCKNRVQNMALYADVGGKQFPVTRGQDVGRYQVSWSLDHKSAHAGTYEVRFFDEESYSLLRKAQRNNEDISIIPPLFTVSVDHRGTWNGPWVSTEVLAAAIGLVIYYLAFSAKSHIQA
UniProt P62993, sequence (P62993 whole entry, looked up): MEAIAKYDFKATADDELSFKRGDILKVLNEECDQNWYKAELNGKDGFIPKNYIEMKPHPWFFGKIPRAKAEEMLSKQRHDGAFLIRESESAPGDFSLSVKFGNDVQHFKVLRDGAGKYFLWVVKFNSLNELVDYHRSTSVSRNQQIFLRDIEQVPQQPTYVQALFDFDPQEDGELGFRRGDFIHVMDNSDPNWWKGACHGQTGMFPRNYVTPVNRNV
UniProt P05114, sequence (P05114 whole entry): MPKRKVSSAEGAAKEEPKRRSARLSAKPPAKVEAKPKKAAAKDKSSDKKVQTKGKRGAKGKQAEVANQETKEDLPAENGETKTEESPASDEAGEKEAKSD

Target	NP40-soluble protein abundance (concentration: 1mM)	NP40-soluble protein abundance (concentration: 2mM)	NP40-soluble protein abundance (concentration: 4mM)	NP40-soluble protein abundance (concentration: 6mM)	NP40-soluble protein abundance (concentration: 8mM)	NP40-soluble protein abundance (concentration: 10mM)
UniProt P52948|P52948-2|P52948-5|P52948-6	1.07 ± 0.047	1.1 ± 0.015	1.13 ± 0.018	1.22 ± 0.056	1.28 ± 0.02	1.417 ± 0.011
GRB2 (UniProt P62993)	0.985 ± 0.035	0.943 ± 0.046	0.946 ± 0.023	0.972 ± 0.01	0.944 ± 0.037	0.918 ± 0.024
ACTR1B (UniProt P42025)	1 ± 0.062	0.927 ± 0.12	0.983 ± 0.071	0.986 ± 0.029	0.965 ± 0.063	0.961 ± 0.091
SSR4 (UniProt P51571)	0.998 ± 0.014	0.961 ± 0.064	0.988 ± 0.019	0.977 ± 0.027	0.998 ± 0.011	0.981 ± 0.037
PARP1 (UniProt P09874)	1.06 ± 0.018	1.09 ± 0.05	1.21 ± 0.016	1.39 ± 0.027	1.51 ± 0.071	1.59 ± 0.11
CDK6 (UniProt Q00534)	0.987 ± 0.029	0.951 ± 0.022	0.959 ± 0.03	0.967 ± 0.012	0.945 ± 0.033	0.91 ± 0.029
GCLC (UniProt P48506)	0.993 ± 0.027	0.928 ± 0.043	0.976 ± 0.033	0.941 ± 0.014	0.963 ± 0.029	0.922 ± 0.02
UniProt P36402-5	0.952 ± 0.025	0.984 ± 0.03	0.924 ± 0.046	0.876 ± 0.025	0.8484 ± 0.0036	0.837 ± 0.015
UniProt P18859|P18859-2|A8MUH2	0.948 ± 0.053	0.899 ± 0.032	0.867 ± 0.062	0.834 ± 0.05	0.825 ± 0.063	0.857 ± 0.026
UniProt P25398	0.934 ± 0.016	0.955 ± 0.044	0.869 ± 0.053	0.872 ± 0.033	0.81 ± 0.054	0.847 ± 0.049
ECHS1 (UniProt P30084)	0.9976 ± 0.0068	0.9885 ± 0.006	0.955 ± 0.029	0.994 ± 0.02	0.963 ± 0.017	0.961 ± 0.015
HMGN1 (UniProt P05114)	1.23 ± 0.1	1.36 ± 0.18	1.28 ± 0.074	1.57 ± 0.15	1.54 ± 0.16	1.89 ± 0.36
SH3BGRL (UniProt O75368)	0.939 ± 0.027	0.966 ± 0.028	0.888 ± 0.013	0.937 ± 0.031	0.907 ± 0.015	0.897 ± 0.033
POLR1A (UniProt O95602)	1 ± 0.017	1 ± 0.086	1.07 ± 0.1	1.08 ± 0.12	1.07 ± 0.14	1.11 ± 0.14
FDFT1 (UniProt P37268)	0.993 ± 0.038	0.952 ± 0.027	0.991 ± 0.024	1.03 ± 0.1	1.05 ± 0.057	1.01 ± 0.078
PYGB (UniProt P11216)	1.06 ± 0.1	1.09 ± 0.15	1.35 ± 0.14	1.43 ± 0.17	1.54 ± 0.24	1.47 ± 0.24
UniProt Q12769|G3V198	1 ± 0.024	0.9518 ± 0.0046	0.9433 ± 0.006	0.9621 ± 0.0016	0.99281 ± 0.00096	0.991 ± 0.019
MYL6B (UniProt P14649)	1.02 ± 0.042	1.1 ± 0.053	1.01 ± 0.034	0.987 ± 0.051	0.925 ± 0.041	0.962 ± 0.019
UniProt P49588|P49588-2	1.01 ± 0.013	0.976 ± 0.05	0.967 ± 0.041	0.979 ± 0.013	0.954 ± 0.03	0.952 ± 0.05
UniProt O75367|O75367-2|O75367-3	1.01 ± 0.066	1 ± 0.055	1.05 ± 0.075	1.15 ± 0.034	1.26 ± 0.092	1.44 ± 0.049
CSTF1 (UniProt Q05048)	0.9781 ± 0.0088	0.931 ± 0.075	1 ± 0.015	1 ± 0.015	1.069 ± 0.0036	1.02 ± 0.046
